Among the data in PubChem BioAssay (NCI) are growth values, retold here.

SMILES strings stand for the structures. This is part of a sample that, as a whole, favours compounds with a hit. Of some 83,000 tested, about 20% had one in any assay.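 Negative percent growth values reflect cell death: -40 means 40% of the cells present at the start died, and -100 means all died.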 Active and inactive are the calls of the source. Rule for the calls: active = growth percent below 10; inactive = the rest.

For this assay, the system named is OVCAR-3 ovarian. Kind of assay: NCI-60 one-dose screen, 48 h (100 = growth as untreated, 0 = no growth, -100 = all killed). The settings on record: 10 µM unless noted.
For the compound `COc1ccc(/C=C\c2nc3ccccc3s2)cc1OP(=O)(O)O`, the growth was 0.859% (active).
The figure for `Cn1c2c(Cl)c(Cl)ccc2c2cc(N)[nH]c(=O)c21` is 86.2% (inactive).
Take `O=C1Nc2c(ccc(Cl)c2Cl)/C1=C/c1ccccn1`: the growth was 84.6% (inactive).
Consider `O=C(N/N=C/c1ccc(O)c(O)c1)c1sc2ccccc2c1Cl`, for which the growth is 96.9% (inactive).
Consider `COc1ccccc1C(C[N+](=O)[O-])c1c(-c2ccccc2)[nH]c2cc(C)ccc12` (stereo not drawn), for which the growth is 76.1% (inactive).
Consider `O=C1/C(=C/c2ccc(O)cc2)COc2ccc(-c3ccccc3)cc21`, for which the growth is 56.5% (inactive).
The value for `Cc1cc2cc3cc(C)c(N)cc3[n+](C)c2cc1N` was 1.65% (active); that for `c1ccc(Cn2nc3c(c2-c2ccccc2)-c2oncc2CC3)cc1` was 106% (inactive).
`COc1ccc(-c2cnc(N)nc2-c2ccc(OC)cc2O)cc1`: the growth is 108% (inactive).
The value for `COc1cccc(/C=C2\COc3ccc(-c4ccccc4)cc3C2=O)c1` was -44% (active); that for `c1ccc(-c2nn(-c3ccccc3)[n+](-c3ccccc3-c3ccccc3)n2)cc1` was 1.32% (active); that for `CCOC(=O)c1c(C)nc2c(c1N)C(=O)C(=O)N2Cc1ccc(C(F)(F)F)cc1` was 18% (inactive).
On to `COc1cc2nc(-c3ccc(C(F)(F)F)cc3)cc(OCCN3CCC(O)CC3)c2cc1OC`, for which the growth was 93.8% (inactive).
`NC(=O)c1cccc(-n2ccc3cc(NC(=O)Nc4cc(C(F)(F)F)cc(C(F)(F)F)c4)ccc32)n1`: the growth was 39.1% (inactive).
As for `CN1CCN(CC#CCNC(=O)[C@]23CCC(C)(C)C[C@H]2C2=CC[C@@H]4[C@@]5(C)Cc6c([nH]c7ccccc67)C(C)(C)[C@@H]5CC[C@@]4(C)[C@]2(C)CC3)CC1`, the growth is 72.2% (inactive).
As for `COc1nccnn1`, the growth was 146% (inactive).
`Cc1ccc(S(=O)(=O)Nc2ccc(Cl)cc2)cc1`: the growth was 115% (inactive).
The value for `COc1cc2c(cc1[N+](=O)[O-])-c1ccc([N+](=O)[O-])cc1/C2=N\O` was 104% (inactive).
On to `O=C(Nc1nc2ccc(C(=O)N3CCN(c4ccc(Cl)c(Cl)c4)CC3)cc2s1)c1ccc(NCCc2ccccc2)c([N+](=O)[O-])c1`, for which the growth is 111% (inactive).
The value for `Cc1c(C2=CCCCC2)c2ccccn2c1C(=O)c1cccc(S(=O)(=O)N2CCOCC2)c1` was 73% (inactive); that for `CC(C)CN(C(=O)c1ccc(Cl)cc1)c1c(N)n(CC(C)C)c(=O)[nH]c1=O` was 115% (inactive); that for `O=C1Nc2ccccc2/C1=C\c1cccc(/C=C2/C(=O)Nc3ccccc32)n1` was -89.6% (active).
With `NC(=O)c1ccc[n+](CC(=O)N2CCN(c3cc4c(cc3F)c(=O)c(C(=O)O)cn4C3CC3)CC2)c1`, the growth was 69.4% (inactive).
As to `CCN(CCNc1cc(OC)cc2cccnc12)CCc1ccccc1`, the growth is 79% (inactive).
For `COc1ccccc1N1CCN(C(=O)c2ccc3nc(NC(=O)c4ccc(NCCc5ccccc5)c([N+](=O)[O-])c4)sc3c2)CC1`, the growth is 70.3% (inactive).
For the compound `CN1CCCC1=Nc1ccccc1`, the growth was 128% (inactive).
The figure for `COc1ccc(/C(=C\c2ccccc2)C(=O)O)cc1OC` is 104% (inactive).
In the case of `NC(=S)N/N=C(/c1ccccc1)c1ccccc1N`, the growth is 50.7% (inactive).
As to `COc1ccc(/C=N/NC(=O)c2cccc3cc[nH]c23)cc1O`, the growth is 1.58% (active).
For `Nc1nnc(C(=O)c2cnc3n(c2=O)CCCCC3)s1`, the growth is 102% (inactive).
As for `Nc1nnc2cc(Cl)ccc2n1`, the growth is 145% (inactive).
Regarding `CC(=O)Nc1ccc(S(=O)(=O)NC2CCCCC2)cc1`, the growth is 110% (inactive).
`CC1=CC2(C)/C=C(C)/C=C\CC(O)/C=C3/C=CC(=C4C(=O)OC2(CC1C)C4=O)OC3` (stereo not drawn): the growth is -100% (active).
The figure for `CN1CCN(Cc2ccc(NC(=O)c3cncc(C#Cc4cnccc4C(F)(F)F)c3)cc2C(F)(F)F)CC1` is 105% (inactive).
The figure for `CC[C@@]12C=CCN3CC[C@]4(c5cc(NC(=O)COc6cc(OCC(=O)Nc7cc8c(cc7OC)N(C)[C@H]7[C@@](O)(C(=O)OC)[C@H](OC(C)=O)[C@]9(CC)C=CCN%10CC[C@]87[C@@H]%109)cc7oc(-c8ccccc8)cc(=O)c67)c(OC)cc5N(C)[C@@H]4[C@](O)(C(=O)OC)[C@H]1OC(C)=O)[C@H]32` is -26.8% (active); for `Cc1n[nH]c(C)c1-c1c(C)n[nH]c1C` it is -53.4% (active); for `CC(N)C(=O)NNc1n[nH]c(=S)n1N` (stereo not drawn) it is 97.6% (inactive).
Turning to `Cc1ccc(-c2csc(/N=C3\C(=O)Nc4ccccc43)n2)cc1`, the growth was -10.7% (active).
